# PubChem BioAssay AID1479144 (National Center for Advancing Translational Sciences (NCATS), 2020)
# Records with an inconclusive call do not appear. Values without a mark were called inactive. Activity calls are given as the source filed them. Calls come from the whole dose curve.
# Test: Confirmatory qHTS for Vero E6 cytotoxicity: counterscreen for inhibitors of SARS-S pseudo-typed particle cell entry
# Details: cell viability; series mostly up to 57.1 µM; activity change, negative = cytotoxicity: at the top concentration
SMILES,Potency,"activity change, negative = cytotoxicity"
N=C(N)c1ccc(OCCCCCOc2ccc(C(=N)N)cc2)cc1,21.5 µM (active),
CC(C)C[C@H](NC(=O)[C@H](CCc1ccccc1)NC(=O)CN1CCOCC1)C(=O)N[C@@H](Cc1ccccc1)C(=O)N[C@@H](CC(C)C)C(=O)[C@@]1(C)CO1,0.681 µM (active),
CCCCCCOC(=O)NC(=N)c1ccc(NCc2nc3cc(C(=O)N(CCC(=O)OCC)c4ccccn4)ccc3n2C)cc1,,0%
CCN1CCN(Cc2ccc(Nc3ncc(F)c(-c4cc(F)c5nc(C)n(C(C)C)c5c4)n3)nc2)CC1,,0%
COc1cc2nccc(Oc3ccc(NC(=O)NC4CC4)c(Cl)c3)c2cc1C(N)=O,,3.84%
CCCCCCCCCCCC[n+]1ccc2ccccc2c1,3.83 µM (active),
CC(C)OC(=O)OCOP(=O)(CO[C@H](C)Cn1cnc2c(N)ncnc21)OCOC(=O)OC(C)C,,-16.5%
Oc1c(Cl)cc(Cl)c(Cl)c1Cc1c(O)c(Cl)cc(Cl)c1Cl,4.82 µM (active),
COC(=O)C1=C(C)NC(C)=C(C(=O)OCC(C)C)C1c1ccccc1[N+](=O)[O-] (configuration not stated),27.1 µM (active),
COc1ccc(Cc2nccc3cc(OC)c(OC)cc23)cc1OC,,-9.35%
CCCCN=C(N)N=C(N)N,,0%
C[n+]1c2cc(N)ccc2cc2ccc(N)cc21 (tested in a mixture with another compound),10.8 µM (active),
CCc1c2c(nc3ccc(OC(=O)N4CCC(N5CCCCC5)CC4)cc13)-c1cc3c(c(=O)n1C2)COC(=O)[C@]3(O)CC,,0%
OCCN1CCN(CC/C=C2/c3ccccc3Sc3ccc(C(F)(F)F)cc32)CC1,,-23.7%
N#CC(c1ccc(Cl)cc1)c1c(Cl)cc(-n2ncc(=O)[nH]c2=O)cc1Cl (configuration not stated),24.1 µM (active),
CC(=O)N1CCN(c2ccc(OC[C@H]3CO[C@](Cn4ccnc4)(c4ccc(Cl)cc4Cl)O3)cc2)CC1,,-20.5%

SMILES,Potency,"activity change, negative = cytotoxicity"
O=C1CCc2ccc(OCCCCN3CCN(c4cccc(Cl)c4Cl)CC3)cc2N1,,-1.16%
CC[C@H](C)C(=O)O[C@H]1C[C@@H](C)C=C2C=C[C@H](C)[C@H](CC[C@@H]3C[C@@H](O)CC(=O)O3)[C@H]21,9.61 µM (active),
Cc1cn([C@H]2C[C@H](N=[N+]=[N-])[C@@H](CO)O2)c(=O)[nH]c1=O,,-4.49%
CC[C@@]1(O)C(=O)OCc2c1cc1n(c2=O)Cc2c-1nc1ccccc1c2/C=N/OC(C)(C)C,17.1 µM (active),
CN(C)CCOC(c1ccccc1)c1ccc(Br)cc1 (configuration not stated),,-3.96%
CC(C)(C)NCC(O)COc1ccccc1C1CCCC1 (configuration not stated),,-11.2%
CNCCCC12CCC(c3ccccc31)c1ccccc12,,-14.6%
O=c1[nH]c(=O)n([C@H]2C[C@H](O)[C@@H](CO)O2)cc1C(F)(F)F,,-5.43%
C=CC(=O)Nc1cc(Nc2nccc(-c3cn(C)c4ccccc34)n2)c(OC)cc1N(C)CCN(C)C,13.6 µM (active),
CC[C@@]1(O)C(=O)OCc2c1cc1n(c2=O)Cc2cc3c([N+](=O)[O-])cccc3nc2-1,3.93 µM (active),
CCC(C)(C)C(=O)O[C@H]1C[C@@H](C)C=C2C=C[C@H](C)[C@H](CC[C@@H]3C[C@@H](O)CC(=O)O3)[C@H]21,5.41 µM (active),
COc1cc(N)c(Cl)cc1C(=O)NC1CCN(CCCOc2ccc(F)cc2)CC1OC (configuration not stated),,4.05%
CN1CCCCC1CCN1c2ccccc2Sc2ccc(S(C)=O)cc21 (configuration not stated),,-13.1%
CN1CCC[C@@H]1CCO[C@](C)(c1ccccc1)c1ccc(Cl)cc1,,-11.2%
CN1CC[C@H](CN2c3ccccc3Sc3ccccc32)C1,,-9.59%
C/C=C(/C)C(=O)O[C@H]1C(C)=CC23C(=O)C(C=C(CO)[C@@H](O)[C@]12O)[C@H]1[C@@H](C[C@H]3C)C1(C)C (some centres not stated),,3.6%
